The text below walks through data of PubChem BioAssay (NCI).

Each structure is given as a SMILES string. This is part of a sample that, as a whole, favours compounds with a hit. Of some 79,000 tested, about 15% had one in any assay. Values without a mark were called inactive. Calls of active or inactive are those of the source. Rule as the data show it: active = growth inhibition above about 70%; inactive = the rest.

Assay [1] is described as follows: NCI Yeast Anticancer Drug Screen. Data for the rad50 strain (AID 155).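 Also: 0% = growth of vehicle-only cultures of the same strain.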 Conditions: S. cerevisiae rad50 strain growth inhibition; at 50.0 µM; stronger effect = higher value. Summed up: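 Relative growth inhibition (compound vs vehicle) was measured in yeast with a defined repair-gene alteration.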
The nature of assay [2]: NCI Yeast Anticancer Drug Screen. Data for the mec2-1 strain (AID 157). Conditions: S. cerevisiae mec2-1 strain, at 50.0 µM, stronger effect = higher value. Summed up: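 Vehicle-treated cultures served as reference for growth inhibition of compound-exposed mec2-1 yeast.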
Assay [3] in a line: NCI Yeast Anticancer Drug Screen. Data for the sgs1 mgt1 strain (AID 161).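 Also: 0% = growth of cultures given vehicle only.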 Conditions: S. cerevisiae sgs1 mgt1 strain, at 50.0 µM, stronger effect = higher value. Summed up:
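Read-out: growth inhibition vs vehicle controls. Cells: mutant yeast strain deficient in DNA damage repair.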

Assay [4] is described as follows: NCI Yeast Anticancer Drug Screen. Data for the cln2 rad14 strain (AID 165).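 Also: 0% = growth equal to vehicle treated cultures.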 Conditions: S. cerevisiae cln2 rad14 strain, at 50.0 µM, stronger effect = higher value. Summed up: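 Each compound was tested on cln2 rad14 yeast. Inhibition of growth was calculated against vehicle-exposed controls.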
Assay [5] is described as follows: NCI Yeast Anticancer Drug Screen. Data for the bub3 strain (AID 167). Conditions: S. cerevisiae bub3 mutant strain, at 50.0 µM, stronger effect = higher value. Put shortly: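 Screening used yeast with an engineered genetic alteration affecting cell cycle control. Compound-exposed cultures were compared with vehicle cultures, and reduced growth was taken as inhibition.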
Assay [6] can be described thus: NCI Yeast Anticancer Drug Screen. Data for the mlh1 rad18 strain (AID 175). Conditions: S. cerevisiae mlh1 rad18 strain growth inhibition; at 50.0 µM; stronger effect = higher value. Put shortly: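 Vehicle-treated cultures served as the reference for growth inhibition in a yeast strain carrying DNA damage repair alterations exposed to each compound.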

Regarding `CS(C)=O.CS(C)=O.[Cl][Ru+2][Cl].[NH-]c1ccccc1[NH-]`, the growth inhibition in assay [1] was 38.6%; in assay [2], 7.6%; in assay [3], 34.4%; in assay [4], 23.8%; in assay [5], -1.9%; in assay [6], 27.8%.

As to `CN(C)Cc1ccccc1COC(=O)/C=C/c1ccccc1`, the growth inhibition in assay [1] is 11.3%; in assay [2] it was 7.5%; in assay [3], 8.8%; in assay [4] it was 10.1%; in assay [5] it was 7.4%; in assay [6], 8.95%.

`NC(=O)Cc1c(F)c(F)c(F)c(F)c1F`: the growth inhibition in assay [1] was 9.95%; in assay [2], -20.5%; in assay [3], -0.95%; in assay [4] it was 8.85%; in assay [5], 28.8%; in assay [6], 5.3%.

Regarding `CSCCC(NC(=O)c1cnc2ccccc2c1)C(N)=O` (stereo not given), the growth inhibition was -0.25% in assay [1]; -4.85% in assay [2]; 2.6% in assay [3]; -33.6% in assay [4]; -21.8% in assay [5]; 14.8% in assay [6].

`CC1=C/C(=N/NS(=O)(=O)c2ccc(C)cc2)CC(C)(C)C1`: the growth inhibition in assay [1] was 27.6%; in assay [2], -3.25%; in assay [3] it was 11.8%; in assay [4] it was -22.3%; in assay [5], 4.1%; in assay [6], 13.2%.

For `O=C1C(Cl)=C(SCc2ccccc2)C(=O)c2ccccc21`, the growth inhibition in assay [1] was 17.8%; in assay [2], 72.7% (active); in assay [3], 48.2%; in assay [4], -11.3%; in assay [5], 61.9%; in assay [6] it was 42.9%.

For the compound `O=C1CCCC2=C(N1)C(=O)C=CC2=O`, the growth inhibition in assay [1] was -2.55%; in assay [2], 20.9%; in assay [3] it was 17.1%; in assay [4], 39.5%; in assay [5], -0.2%; in assay [6] it was -20.9%.

Consider `C(CC1CCNCC1)CC1CCNCC1`, for which the growth inhibition was -39.7% in assay [1]; -19.1% in assay [2]; -20.3% in assay [3]; -23.8% in assay [4]; 12.2% in assay [5]; -64.7% in assay [6].

For `O=C1C(Cl)N(c2c(Cl)cccc2Cl)C1c1c[nH]c2ccccc12` (stereo not given), the growth inhibition was -35.5% in assay [1]; -43.6% in assay [2]; -34.2% in assay [3]; -22.4% in assay [4]; -20.9% in assay [5]; -41.8% in assay [6].

For the compound `C=C1CC(CCCCCCC2CC(=C)C(=O)O2)OC1=O` (stereo not given), the growth inhibition in assay [1] is 11.2%; in assay [2], 1.05%; in assay [3], -0.35%; in assay [4], 2.3%; in assay [5] it was 25.4%; in assay [6], -25.9%.

Turning to `CCCCCCCCCCCCCCCCS(=O)(=O)c1ccc(S(=O)(=O)CS(C)(=O)=O)cc1[N+](=O)[O-]`, the growth inhibition in assay [1] was -5.55%; in assay [2], -16.2%; in assay [3], 9.85%; in assay [4] it was 0.85%; in assay [5] it was 21.1%; in assay [6], 15.3%.

`O=C(OCC1OC(n2ccc(=O)[nH]c2=O)C(F)C1OC(=O)c1ccccc1)c1ccccc1` (stereo not given): the growth inhibition was 24.1% in assay [1]; 4.3% in assay [2]; 8.6% in assay [3]; 17.7% in assay [4]; 7.15% in assay [5]; 2.3% in assay [6].

Consider `c1ccc2c(c1)CCCN2c1nc(N2CCCCC2)nc(N2CCOCC2)n1`, for which the growth inhibition is 12.9% in assay [1]; -17.9% in assay [2]; 22.6% in assay [3]; 22.1% in assay [4]; 11.6% in assay [5]; 20.1% in assay [6].

As to `O=C(O)CC1CCC(CC(=O)O)CC1` (stereo not given), the growth inhibition was -9.5% in assay [1]; -8.65% in assay [2]; -5.25% in assay [3]; -40.9% in assay [4]; -12.7% in assay [5]; -1.65% in assay [6].

Consider `O=C(O)C(C(=O)O)C(c1ccccc1)c1ccccc1Br` (stereo not given), for which the growth inhibition in assay [1] is 5.15%; in assay [2], 17.1%; in assay [3] it was 28.1%; in assay [4], -184%; in assay [5], 23.9%; in assay [6], 29.5%.

With `CC(=O)Nc1ccc(OC(C)=O)cc1N`, the growth inhibition is -8.9% in assay [1]; -8.15% in assay [2]; 2.9% in assay [3]; -8.95% in assay [4]; 2.95% in assay [5]; 1% in assay [6].

For the compound `CCOC(=O)c1ccc(NCCCc2c(C)nc(N)[nH]c2=O)cc1`, the growth inhibition in assay [1] is 5.25%; in assay [2] it was 9.5%; in assay [3] it was -9.15%; in assay [4], -10.3%; in assay [5] it was 34.6%; in assay [6], -2.85%.

As to `CCC(C(O)c1ccc(Cl)cc1)[N+](=O)[O-]` (stereo not given), the growth inhibition in assay [1] is 29.9%; in assay [2], 21.7%; in assay [3] it was 35.9%; in assay [4] it was 3.05%; in assay [5] it was 4.65%; in assay [6], 43.7%.

Regarding `CC(=O)OCC(=O)C1(C)CCC2(C)CCC3(C)C(=CC(=O)C4C5(C)CCC(=O)C(C)(C)C5CCC43C)C2C1` (stereo not given), the growth inhibition is -2.95% in assay [1]; -30.8% in assay [2]; 2.7% in assay [3]; -2.25% in assay [4]; 13.7% in assay [5]; 15.4% in assay [6].

Take `COc1ccccc1-n1c(C)nc2c(cnn2CN2CCCCC2)c1=O`: the growth inhibition is 0.85% in assay [1]; -6.4% in assay [2]; 12.3% in assay [3]; -0.7% in assay [4]; 0.95% in assay [5]; 12% in assay [6].
